PubChem BioAssay (EPA / NIEHS)
“And” between values parts separate entries of the source, which are not always exact repeats. Equal entries are not always repeated. Results filed as inconclusive are left out. The source made the active and inactive calls. Rule for the calls: active = hit-call score of the fitted dose curve at least 0.9, where 1 is the maximum; inconclusive = response in the unintended direction; inactive = score below 0.9.

Columns and labels:
[1] = target: human Ephrin type-B Receptor 1 (EphB1), EPHB1 (gene 2047) (UniProt P54762); experiment: NVS_ENZ_hEphB1: NovaScreen (NVS) Enzymatic Assay for human Ephrin type-B Receptor 1 (EphB1) (AID 2283154)
Method: (§1) NVS_ENZ_hEphB1 is a biochemical, single-readout assay that uses extracted gene-proteins in a cell-free assay. Measurements were taken 1 hour after chemical dosing in a 384-well plate.NVS_ENZ_hEphB1 is one of one assay component(s) measured or calculated from the NVS_ENZ_hEphB1 assay. It is designed to make measurements of enzyme activity, a form of enzyme reporter, as detected with fluorescence intensity signals by Fluorescence and electrophoretic mobility shift technology.Data from the assay component NVS_ENZ_hEphB1 was analyzed into 1 assay endpoint. This assay endpoint, NVS_ENZ_hEphB1, was analyzed in the positive analysis fitting direction relative to DMSO as the negative control and baseline of activity. Using a type of enzyme reporter, loss-of-signal activity can be used to understand changes in the enzymatic activity as they relate to the gene EPHB1. Furthermore, this assay endpoint can be referred to as a primary readout, because this assay has produced multiple assay endpoints where this one serves a enzymatic activity function. To generalize the intended target to other relatable targets, this assay endpoint is annotated to the kinase intended target family, where the subfamily is receptor tyrosine kinase.
(§2) Binding assays used specific radioligands (tritiated, iodinated) with non-radioactive competitive displacement ligands in agonist or antagonist protocols (as indicated) and various reference compounds and inhibitors to titrate specific binding to receptors and transporters. Most enzyme assays (CYPs, kinases, phosphatases, proteases, HDACs) used recombinant protein and specific substrates (fluorescence mostly, some colorimetric and radioactive) and inhibitors, followed by a biochemical separation of substrate and product. All assays for the biochemical HTS were initially run in duplicate at a single concentration (10 uM for CYP450 assays and 25 uM for all others). […] Each assay was run with positive and negative controls, and concurrent controls on every plate. The follow-up (secondary) screen tested active chemical-pairs in concentration series, as well as a few additional assays not tested in the primary screen, some selected negative inactives, and several cases re-run in the concentration series for confirmatory purposes.

[2] = target: human Ephrin type-A Receptor 2 (EphA2), EPHA2 (gene 1969) (UniProt P29317); experiment: NVS_ENZ_hEphA2: NovaScreen (NVS) Enzymatic Assay for human Ephrin type-A Receptor 2 (EphA2) (AID 2283155)
Method in brief: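 Cell-free recombinant EphA2 kinase with specific substrate, 1 h, fluorescence with electrophoretic mobility-shift separation of substrate and product. Primary screen at 25 uM in duplicate; hits retested in singleton concentration-response up to 50 uM, referenced to DMSO.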

[3] = target: human Ephrin type-B Receptor 2 (EphB2), EPHB2 (gene 2048) (UniProt P29323); experiment: NVS_ENZ_hEphB2: NovaScreen (NVS) Enzymatic Assay for human Ephrin type-B Receptor 2 (EphB2) (AID 2283156)
Method in brief: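 Recombinant kinase with fluorescent substrate, product separated by electrophoretic mobility shift, read 1 h after dosing. Duplicate 25 uM screen, then singleton concentration-response to 50 uM max; loss of signal versus DMSO.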

[4] = target: human Esterase Plasma (ES), BCHE (gene 590) (UniProt P06276); experiment: NVS_ENZ_hES: NovaScreen (NVS) Enzymatic Assay for human Esterase Plasma (ES) (AID 2283157)
Method: NVS_ENZ_hES is a biochemical, single-readout assay that uses extracted gene-proteins from Human plasma in a cell-free assay. Measurements were taken 0.25 hour after chemical dosing in a 96-well plate.NVS_ENZ_hES is one of one assay component(s) measured or calculated from the NVS_ENZ_hES assay. It is designed to make measurements of enzyme activity, a form of enzyme reporter, as detected with absorbance signals by Colorimetric technology.Data from the assay component NVS_ENZ_hES was analyzed into 1 assay endpoint. This assay endpoint, NVS_ENZ_hES, was analyzed in the positive analysis fitting direction relative to DMSO as the negative control and baseline of activity. Using a type of enzyme reporter, loss-of-signal activity can be used to understand changes in the enzymatic activity as they relate to the gene BCHE. Furthermore, this assay endpoint can be referred to as a primary readout, because this assay has produced multiple assay endpoints where this one serves a enzymatic activity function. To generalize the intended target to other relatable targets, this assay endpoint is annotated to the esterase intended target family, where the subfamily is pseudocholinesterase.
Binding assays used specific radioligands (tritiated, iodinated) with non-radioactive competitive displacement ligands in agonist or antagonist protocols (as indicated) and various reference compounds and inhibitors to titrate specific binding to receptors and transporters. Most enzyme assays (CYPs, kinases, phosphatases, proteases, HDACs) used recombinant protein and specific substrates (fluorescence mostly, some colorimetric and radioactive) and inhibitors, followed by a biochemical separation of substrate and product. All assays for the biochemical HTS were initially run in duplicate at a single concentration (10 uM for CYP450 assays and 25 uM for all others). Assay-chemical combinations meeting a pre-defined threshold (e.g., 30% inhibition and other criteria defined below) were then run in singleton concentration-response format with maximum concentration of 20 uM for CYPs and 50 uM for all others. Each assay was run with positive and negative controls, and concurrent controls on every plate. The follow-up (secondary) screen tested active chemical-pairs in concentration series, as well as a few additional assays not tested in the primary screen, some selected negative inactives, and several cases re-run in the concentration series for confirmatory purposes.

[5] = target: human Ephrin type-A Receptor 1 (EphA1), EPHA1 (gene 2041) (UniProt P21709); experiment: NVS_ENZ_hEphA1: NovaScreen (NVS) Enzymatic Assay for human Ephrin type-A Receptor 1 (EphA1) (AID 2283158);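 note: activity is signal loss versus DMSO meaning EphA1 kinase inhibition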
Method in brief: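 Fluorescent substrate conversion, resolved by mobility-shift separation, measured 1 hour post-dosing using recombinant enzyme; signal loss relative to DMSO baseline. Single-concentration duplicates at 25 uM preceded singleton concentration series topping at 50 uM.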

[6] = target: human Fibroblast Growth Factor Receptor 1 (FGFR1), FGFR1 (gene 2260) (UniProt P11362); experiment: NVS_ENZ_hFGFR1: NovaScreen (NVS) Enzymatic Assay for human Fibroblast Growth Factor Receptor 1 (FGFR1) (AID 2283159);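 for AC50: hits lower the signal so potencies describe inhibitors of the kinase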
Method in brief: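 Cell-free recombinant kinase with fluorescent substrate, product separated by electrophoretic mobility shift; read 1 hour after dosing, loss of signal relative to DMSO. Initial screen in duplicate at 25 uM, actives followed in concentration series.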

[7] = target: human Elastase, ELANE (gene 1991) (UniProt P08246); experiment: NVS_ENZ_hElastase: NovaScreen (NVS) Enzymatic Assay for human Elastase (AID 2283153)
Method in brief: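 Cell-free elastase from human neutrophils, 1.5 h after dosing, activity read by absorbance. Primary screen in duplicate at 25 uM; hits (e.g., 30% inhibition) rerun in singleton concentration-response up to 50 uM, fitted versus DMSO.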

[8] = target: Histone deacetylase 3 (Homo sapiens) (UniProt O15379); experiment: NVS_ENZ_hHDAC3: NovaScreen (NVS) Enzymatic Assay for human Histone Deacetylase 3 (HDAC3) (AID 2283163)
Method in brief: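 Recombinant human HDAC3 with fluorescent substrate, 1 h after dosing; product separated from substrate by electrophoretic mobility shift and read by fluorescence. Primary screen at 25 uM in duplicate; actives (e.g. ≥30% inhibition) retested in concentration-response up to 50 uM.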

[9] = target: Protein deacetylase HDAC6 (Homo sapiens) (UniProt Q9UBN7); experiment: NVS_ENZ_hHDAC6: NovaScreen (NVS) Enzymatic Assay for human Histone Deacetylase 6 (HDAC6) (AID 2283164)
Method: as §1, with “NVS_ENZ_hHDAC6” for “NVS_ENZ_hEphB1”, “plate.NVS_ENZ_hHDAC6” for “plate.NVS_ENZ_hEphB1”, “NVS_ENZ_hHDAC6,” for “NVS_ENZ_hEphB1,”, “HDAC6.” for “EPHB1.”, “hydrolase” for “kinase”, “histone deacetylase. […]” for “receptor tyrosine kinase.”

[10] = target: human FYN Proto-Oncogene, Src family Tyrosine Kinase (Fyn), FYN (gene 2534) (UniProt P06241); experiment: NVS_ENZ_hFyn: NovaScreen (NVS) Enzymatic Assay for human FYN Proto-Oncogene, Src family Tyrosine Kinase (Fyn) (AID 2283161)
Method: as §1, with “NVS_ENZ_hFyn” for “NVS_ENZ_hEphB1”, “plate.NVS_ENZ_hFyn” for “plate.NVS_ENZ_hEphB1”, “NVS_ENZ_hFyn,” for “NVS_ENZ_hEphB1,”, “FYN.” for “EPHB1.”, “non-receptor” for “receptor”
as §2, with “The follow-up (secondary) screen tested active chemical-pairs in concentration series, as well as a few additional assays not tested in the primary screen, some selected negative inactives, and several cases re-run in the concentration series for confirmatory purposes.” left out

Sequence of human Esterase Plasma (ES), BCHE (gene 590) (P06276 whole entry, looked up): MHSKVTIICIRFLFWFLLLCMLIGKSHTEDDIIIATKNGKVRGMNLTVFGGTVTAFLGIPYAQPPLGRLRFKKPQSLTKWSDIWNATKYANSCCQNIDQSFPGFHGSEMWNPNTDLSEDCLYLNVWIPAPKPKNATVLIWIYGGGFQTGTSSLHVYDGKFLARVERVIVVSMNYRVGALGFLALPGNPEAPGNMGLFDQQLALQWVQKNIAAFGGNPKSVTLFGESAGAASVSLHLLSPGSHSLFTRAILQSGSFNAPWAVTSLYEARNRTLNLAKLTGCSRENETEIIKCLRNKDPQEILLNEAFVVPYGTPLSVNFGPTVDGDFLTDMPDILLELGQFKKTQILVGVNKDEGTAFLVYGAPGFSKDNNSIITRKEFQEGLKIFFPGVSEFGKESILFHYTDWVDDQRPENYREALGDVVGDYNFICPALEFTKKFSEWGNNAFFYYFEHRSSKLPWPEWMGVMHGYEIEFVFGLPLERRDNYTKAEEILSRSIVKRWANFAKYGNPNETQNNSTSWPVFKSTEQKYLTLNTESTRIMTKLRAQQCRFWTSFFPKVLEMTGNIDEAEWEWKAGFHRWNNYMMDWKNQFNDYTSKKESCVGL
Sequence of human Fibroblast Growth Factor Receptor 1 (FGFR1), FGFR1 (gene 2260) (P11362 whole entry, looked up): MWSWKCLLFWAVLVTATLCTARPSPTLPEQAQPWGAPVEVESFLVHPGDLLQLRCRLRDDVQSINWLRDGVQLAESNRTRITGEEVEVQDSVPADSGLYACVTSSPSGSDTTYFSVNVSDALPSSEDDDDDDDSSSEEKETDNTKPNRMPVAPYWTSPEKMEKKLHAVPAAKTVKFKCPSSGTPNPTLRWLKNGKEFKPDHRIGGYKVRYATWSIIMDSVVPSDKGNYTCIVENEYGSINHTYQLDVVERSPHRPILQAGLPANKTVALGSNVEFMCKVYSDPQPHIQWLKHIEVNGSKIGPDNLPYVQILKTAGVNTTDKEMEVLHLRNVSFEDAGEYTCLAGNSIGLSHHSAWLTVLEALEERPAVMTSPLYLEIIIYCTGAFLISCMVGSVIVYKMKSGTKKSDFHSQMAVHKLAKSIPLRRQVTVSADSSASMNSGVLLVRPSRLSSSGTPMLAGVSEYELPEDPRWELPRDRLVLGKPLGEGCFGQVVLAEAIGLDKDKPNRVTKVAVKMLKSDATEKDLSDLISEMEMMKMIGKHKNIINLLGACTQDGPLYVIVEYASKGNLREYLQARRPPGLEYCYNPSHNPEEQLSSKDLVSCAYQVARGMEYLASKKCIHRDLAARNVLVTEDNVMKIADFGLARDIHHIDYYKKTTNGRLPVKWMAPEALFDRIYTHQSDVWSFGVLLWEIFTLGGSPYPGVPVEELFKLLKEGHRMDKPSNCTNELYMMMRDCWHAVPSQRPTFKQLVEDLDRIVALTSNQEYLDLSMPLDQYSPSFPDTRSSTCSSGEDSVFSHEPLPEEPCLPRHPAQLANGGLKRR
Sequence of human Elastase, ELANE (gene 1991) (P08246 whole entry, looked up): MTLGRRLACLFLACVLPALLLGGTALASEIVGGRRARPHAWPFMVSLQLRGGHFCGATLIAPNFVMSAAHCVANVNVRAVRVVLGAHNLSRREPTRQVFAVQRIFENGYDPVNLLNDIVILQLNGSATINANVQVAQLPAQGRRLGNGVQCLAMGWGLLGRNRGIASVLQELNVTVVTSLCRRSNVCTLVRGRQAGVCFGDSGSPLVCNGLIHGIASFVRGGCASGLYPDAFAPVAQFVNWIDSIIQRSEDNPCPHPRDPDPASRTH
Sequence of human Ephrin type-A Receptor 1 (EphA1), EPHA1 (gene 2041) (P21709 whole entry, looked up): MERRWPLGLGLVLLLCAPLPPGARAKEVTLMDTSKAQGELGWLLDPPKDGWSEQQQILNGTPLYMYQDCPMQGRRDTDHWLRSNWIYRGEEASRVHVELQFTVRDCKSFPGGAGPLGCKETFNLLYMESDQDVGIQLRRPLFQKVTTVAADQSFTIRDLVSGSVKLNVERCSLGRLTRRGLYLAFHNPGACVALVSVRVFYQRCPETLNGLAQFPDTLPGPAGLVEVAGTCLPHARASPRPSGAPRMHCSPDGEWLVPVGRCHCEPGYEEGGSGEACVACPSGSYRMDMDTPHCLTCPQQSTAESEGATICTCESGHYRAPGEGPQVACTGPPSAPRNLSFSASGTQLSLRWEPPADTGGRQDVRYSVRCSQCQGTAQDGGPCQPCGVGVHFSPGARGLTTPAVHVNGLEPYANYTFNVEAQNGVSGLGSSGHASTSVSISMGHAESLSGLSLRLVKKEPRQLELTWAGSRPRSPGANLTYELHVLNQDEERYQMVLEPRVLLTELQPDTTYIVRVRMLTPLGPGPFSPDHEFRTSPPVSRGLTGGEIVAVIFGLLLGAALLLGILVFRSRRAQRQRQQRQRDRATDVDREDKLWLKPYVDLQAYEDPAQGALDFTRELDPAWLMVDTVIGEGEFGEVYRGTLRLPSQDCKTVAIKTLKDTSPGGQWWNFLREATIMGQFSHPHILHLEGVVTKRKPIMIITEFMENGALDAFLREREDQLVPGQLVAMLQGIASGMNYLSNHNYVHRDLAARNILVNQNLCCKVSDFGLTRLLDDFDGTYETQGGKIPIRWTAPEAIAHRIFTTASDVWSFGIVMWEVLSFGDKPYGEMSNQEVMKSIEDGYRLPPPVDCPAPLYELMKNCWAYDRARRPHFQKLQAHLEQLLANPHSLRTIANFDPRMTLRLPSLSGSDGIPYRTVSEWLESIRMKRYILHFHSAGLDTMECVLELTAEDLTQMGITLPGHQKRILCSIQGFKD
Sequence of human Ephrin type-B Receptor 1 (EphB1), EPHB1 (gene 2047) (P54762 whole entry, looked up): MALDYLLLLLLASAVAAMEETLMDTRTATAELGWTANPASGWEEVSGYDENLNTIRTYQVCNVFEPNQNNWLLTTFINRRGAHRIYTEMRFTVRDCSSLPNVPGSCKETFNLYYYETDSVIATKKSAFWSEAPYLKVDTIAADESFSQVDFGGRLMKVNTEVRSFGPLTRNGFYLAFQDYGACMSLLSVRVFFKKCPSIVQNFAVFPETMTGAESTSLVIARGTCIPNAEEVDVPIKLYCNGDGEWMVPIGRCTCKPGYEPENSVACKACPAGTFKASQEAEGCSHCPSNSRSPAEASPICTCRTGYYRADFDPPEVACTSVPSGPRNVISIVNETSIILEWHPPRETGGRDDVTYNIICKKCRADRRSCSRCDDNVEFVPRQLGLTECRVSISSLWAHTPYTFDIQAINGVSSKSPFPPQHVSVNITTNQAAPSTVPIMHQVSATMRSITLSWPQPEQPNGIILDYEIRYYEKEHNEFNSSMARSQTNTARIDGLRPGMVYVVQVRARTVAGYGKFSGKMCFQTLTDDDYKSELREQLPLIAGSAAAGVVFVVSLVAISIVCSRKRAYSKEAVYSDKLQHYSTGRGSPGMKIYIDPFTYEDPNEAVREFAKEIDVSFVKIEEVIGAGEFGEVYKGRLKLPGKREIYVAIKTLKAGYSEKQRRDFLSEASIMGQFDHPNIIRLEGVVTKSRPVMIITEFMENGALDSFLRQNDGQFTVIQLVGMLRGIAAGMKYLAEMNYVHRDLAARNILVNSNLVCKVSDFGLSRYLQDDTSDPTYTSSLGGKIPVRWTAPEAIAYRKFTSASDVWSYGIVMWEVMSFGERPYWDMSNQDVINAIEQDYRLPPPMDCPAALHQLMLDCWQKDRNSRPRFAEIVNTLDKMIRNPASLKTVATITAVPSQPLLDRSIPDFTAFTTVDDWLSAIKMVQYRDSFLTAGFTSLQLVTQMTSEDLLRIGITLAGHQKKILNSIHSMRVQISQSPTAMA
Sequence of human FYN Proto-Oncogene, Src family Tyrosine Kinase (Fyn), FYN (gene 2534) (P06241 whole entry, looked up): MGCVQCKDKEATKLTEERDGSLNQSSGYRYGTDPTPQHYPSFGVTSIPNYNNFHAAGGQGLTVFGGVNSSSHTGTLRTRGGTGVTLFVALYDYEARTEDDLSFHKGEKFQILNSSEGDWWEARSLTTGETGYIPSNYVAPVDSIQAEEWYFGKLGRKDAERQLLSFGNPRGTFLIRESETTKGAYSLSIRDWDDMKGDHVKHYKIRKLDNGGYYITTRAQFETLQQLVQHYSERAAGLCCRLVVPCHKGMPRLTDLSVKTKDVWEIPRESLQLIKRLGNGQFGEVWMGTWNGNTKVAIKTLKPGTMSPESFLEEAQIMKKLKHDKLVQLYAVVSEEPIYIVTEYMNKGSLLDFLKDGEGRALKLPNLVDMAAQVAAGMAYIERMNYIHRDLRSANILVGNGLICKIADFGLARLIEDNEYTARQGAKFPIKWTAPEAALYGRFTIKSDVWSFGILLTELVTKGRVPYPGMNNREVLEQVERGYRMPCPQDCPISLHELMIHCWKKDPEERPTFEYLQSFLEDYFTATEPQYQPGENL
Sequence of Histone deacetylase 3 (Homo sapiens) (O15379 whole entry, looked up): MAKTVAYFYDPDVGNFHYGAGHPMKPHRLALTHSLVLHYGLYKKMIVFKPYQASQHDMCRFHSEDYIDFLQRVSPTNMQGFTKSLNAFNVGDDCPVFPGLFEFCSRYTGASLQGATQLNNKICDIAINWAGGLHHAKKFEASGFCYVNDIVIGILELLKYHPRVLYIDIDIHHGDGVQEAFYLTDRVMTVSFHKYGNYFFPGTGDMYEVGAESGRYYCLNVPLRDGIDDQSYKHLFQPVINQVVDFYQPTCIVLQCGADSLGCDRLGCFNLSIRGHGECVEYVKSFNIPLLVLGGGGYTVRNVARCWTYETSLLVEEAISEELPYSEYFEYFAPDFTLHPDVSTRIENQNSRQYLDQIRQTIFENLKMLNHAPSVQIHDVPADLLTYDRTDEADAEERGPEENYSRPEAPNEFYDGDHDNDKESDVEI

Oc1ccc(Cl)cc1Cc1ccccc1
outcome [1]: inactive
outcome [2]: inactive
outcome [3]: inactive
outcome [4]: inactive

CC(C)N(C(=O)COc1nnc(C(F)(F)F)s1)c1ccc(F)cc1
AC50 [4]: 11.8 µM (active)

CNC(=O)CSP(=S)(OC)OC
outcome [1]: inactive
outcome [2]: inactive
outcome [5]: inactive
outcome [6]: inactive

O=C(O)COc1ccc(Cl)cc1Cl
outcome [1]: inactive

COP(=O)(OC)OC=C(Cl)Cl
AC50 [4]: 7.13 µM (active)

CC1(C)C(C=C(Cl)Cl)C1C(=O)OC(C#N)c1ccc(F)c(Oc2ccccc2)c1 (stereo not given)
outcome [7]: inactive
outcome [2]: inactive

CC(C)(C)C(O)C(Oc1ccc(Cl)cc1)n1cncn1 (stereo not given)
outcome [6]: inactive

CNC(=O)Oc1cccc(N=CN(C)C)c1
outcome [4]: inactive

CC(C)OC(=O)Nc1cccc(Cl)c1
outcome [4]: inactive

O=C(NC(=O)c1c(F)cccc1F)Nc1ccc(OC(F)(F)C(F)OC(F)(F)F)c(Cl)c1 (stereo not given)
outcome [7]: inactive
outcome [8]: inactive

CC[C@H](C)[C@H]1O[C@]2(C=C[C@@H]1C)C[C@@H]1C[C@@H](C/C=C(\C)[C@@H](O[C@H]3C[C@H](OC)[C@@H](O[C@H]4C[C@H](OC)[C@@H](O)[C@H](C)O4)[C@H](C)O3)[C@@H](C)/C=C/C=C3\CO[C@@H]4[C@H](O)C(C)=C[C@@H](C(=O)O1)[C@]34O)O2 (tested in a mixture with another compound)
outcome [1]: inactive
outcome [6]: inactive

O=[N+]([O-])/N=C1\NCCN1Cc1ccc(Cl)nc1
outcome [2]: inactive
outcome [5]: inactive

CNC(=O)/C=C(\C)OP(=O)(OC)OC
AC50 [4]: 18.3 µM (active)

ClC1C(Cl)C(Cl)C(Cl)C(Cl)C1Cl (stereo not given)
outcome [5]: inactive
outcome [6]: inactive
AC50 [9]: 0.00517 µM (active)

COC(=O)c1ccccc1S(=O)(=O)NC(=O)N(C)c1nc(C)nc(OC)n1
outcome [10]: inactive

Oc1cc(Cl)ccc1Oc1ccc(Cl)cc1Cl
outcome [7]: inactive
outcome [2]: inactive
outcome [6]: inactive

COP(=S)(OC)Oc1ccc([N+](=O)[O-])cc1
outcome [7]: inactive
outcome [4]: inactive

O=S(=O)(O)C(F)(F)C(F)(F)C(F)(F)C(F)(F)C(F)(F)C(F)(F)C(F)(F)C(F)(F)F
outcome [7]: inactive
AC50 [2]: 15.8 µM (active)
AC50 [6]: 39.7 µM (active) and 24.3 µM (active)
AC50 [10]: 47 µM (active)
AC50 [8]: 17.4 µM (active) and 10.3 µM (active)

O=C(O)C(F)(F)C(F)(F)C(F)(F)C(F)(F)C(F)(F)C(F)(F)C(F)(F)F
outcome [7]: inactive
outcome [10]: inactive

CCOCN(C(=O)CCl)c1c(C)cccc1CC
outcome [3]: inactive
